The campaign covered roughly 220,000 compounds. About 880 (0.4%) were called active.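 How the source made its calls: active means cell killing above 50% in the first pass at 4 µM, then a duplicate retest at 5 µM averaging 50% or more; inactive means the rest.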 What follows is part of a selection rich in actives, with near analogues and random picks from the rest.

Among the data in PubChem BioAssay AID1443 (Sanford-Burnham Center for Chemical Genomics, 2008) are cell killing (% activity) values, retold here.

The experiment can be described thus: PPC-1 cell viability loss under TRAIL – PPC-1 cells, ATPLite luminescence, uHTS, TRAIL potentiator project, primary screen (AID 1443).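 Further: plate controls were cells with TRAIL plus DMSO for no effect and medium-only wells lacking cells for full effect.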 Conditions: PPC-1 cells + TRAIL, stronger effect = higher value; at 4 µM unless noted.
On to `COc1cccc(-c2nc3ccc(N4CCN(C)CC4)cc3[nH]2)c1`, for which the cell killing (% activity) was 85.4% [at 5 µM] (active).
`O=C1CC(=O)N(Cc2ccccc2)C(=O)N1CCCCCCN1C(=O)CC(=O)N(Cc2ccccc2)C1=O`: the cell killing (% activity) was 12.3% (inactive).
Consider `COc1ccc(C2N3CC(C)(C)CN23)cc1` (stereo not given), for which the cell killing (% activity) is 15.2% (inactive).
With `Cc1nc2ccc(N3CCN(C)CC3)cc2nc1C`, the cell killing (% activity) is -0.5% (inactive).
Turning to `CN1CCN(c2cc(N3CCNCC3)ccc2[N+](=O)[O-])CC1`, the cell killing (% activity) is 3.5% (inactive).
